Data on 12 compounds can be found in PubChem BioAssay (NCATS).

Molecules are shown by their SMILES. Inconclusive results are not listed. Unmarked numbers belong to inactive results. The source made the active and inactive calls. The call rests on the fitted dose curve; in most records, active means well fitted curve in the direction sought with a large enough effect; inconclusive means small, poorly fitted or top-dose-only effect, or another doubt; inactive means no such curve, though single readings can be large; an effect the other way counts as inactive or inconclusive.

In one assay the test system is Es-2. Briefly: Primary qHTS to identify gynecologic anti-cancer compounds using libraries of approved drugs and bioactive compounds (AID 1345084). Further: nearly all actives have a fitted effect of over 55% in size. Particulars: Gynecologic cancer cell panel viability, ATPlite luminescence, 48 h; series mostly up to 57.5 µM. The method in brief:
(§1)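 Cell viability after 48 h drug treatment, ATPlite luminescence readout; five doses.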
For orientation: qHTS replaces the single test concentration by a dilution series.

The next assay has as its system HeLa. The description is as above. Particulars: Gynecologic cancer cell panel viability, ATPlite luminescence, 48 h; series mostly up to 57.5 µM. The method in brief:
as §1

The test system of another assay is Hek293T. The description is as above. Particulars: Gynecologic cancer cell panel viability, ATPlite luminescence, 48 h, control line for the selectivity index; series mostly up to 57.5 µM. The gist of the method: as §1
For orientation: Cellular ATP, detected with luciferase, serves as a proxy for viable cell number.

The next assay has as its system JEG-3. Described as above. As to conditions: Gynecologic cancer cell panel viability, ATPlite luminescence, 48 h; series mostly up to 57.5 µM. The gist of the method:
as §1

The next assay has as its system OV90. The description is as above. Particulars: Gynecologic cancer cell panel viability, ATPlite luminescence, 48 h; series mostly up to 57.5 µM. The method in brief: as §1
For the next assay, the system named is PA-1. The assay is described as above. Particulars: Gynecologic cancer cell panel viability, ATPlite luminescence, 48 h; series mostly up to 57.5 µM. The gist of the method: as §1
A further assay has as its system SKOV3. The description is as above. Particulars: Gynecologic cancer cell panel viability, ATPlite luminescence, 48 h; series mostly up to 57.5 µM. The method in brief:
as §1

A further assay deals with Tov-21-G. The assay is described as above. As to conditions: Gynecologic cancer cell panel viability, ATPlite luminescence, 48 h; series mostly up to 57.5 µM. The gist of the method: as §1
The next assay concerns Tov112D. The assay is described as above. As to conditions: Gynecologic cancer cell panel viability, ATPlite luminescence, 48 h; series mostly up to 57.5 µM. The method in brief:
as §1

Assay [1] is described as follows: Drug repurposing screens with cells derived from glioblastoma tumor samples (AID 1345199). Further: nearly all actives have a fitted effect of over 40% in size. Further: potency means the concentration at half of the fitted maximal effect. As to conditions: GBM patient neurospheres viability, ATP luminescence, 48 h. The method in brief: (§2)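 Four patient lines of CD133+ GBM neurospheres were screened at several concentrations; hits were retested in those lines plus three slower-growing GBM lines, using 48-hour treatment and ATP-based viability.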

A further assay deals with astro. The description is as above. As to conditions: viability, ATP luminescence, 48 h; series mostly up to 45.9 µM. The gist of the method:
as §2

[2] abbreviates: at 45.9 µM (top of the series), tumour line B.
The mark [3] stands for this setting: at 45.9 µM (top of the series), tumour line D.
Setting [4] is: at 46 µM (top of the series), tumour line A.
The mark [5] stands for this setting: at 46.1 µM (top of the series), tumour line C.
The mark [6] stands for this setting: at 20 µM (top of the series), tumour line C.
Where [7] appears, read: at 21.2 µM (top of the series), tumour line B.
Where [8] appears, read: at 21.2 µM (top of the series), tumour line D.
The mark [9] stands for this setting: at 21.3 µM (top of the series), tumour line A.
On the % scale 0 is the no-effect control and ±100 the full control effect.

On to `CC[N+](CC)(CCNC(=O)C(=O)NCC[N+](CC)(CC)Cc1ccccc1Cl)Cc1ccccc1Cl`, for which the Potency entry in the assay on Es-2, with HeLa, in the assay with Hek293T, with JEG-3, in the assay on OV90 and with PA-1 was “inactive” in each case. The Potency entry in the assay on SKOV3, in the assay with Tov-21-G, in the assay on Tov112D and in the assay on astro was “inactive” throughout. Further, the activity, negative = cell killing in [1] (setting [2]) is -6.34%; in assay [1] (setting [3]) it was -19.6%; in [1] (setting [4]), -23.4%; in assay [1] (setting [5]), 15.3%.

With `CC1(C)O[C@@H]2[C@@H](CO[C@@]3(COS(N)(=O)=O)OC(C)(C)O[C@@H]23)O1`, the Potency entry in the assay on Es-2, in the assay on HeLa, in the assay with Hek293T, in the assay with JEG-3, in the assay with OV90 and in the assay with PA-1 was “inactive” each time. For the same compound, the Potency result in the assay on SKOV3, with Tov-21-G, with Tov112D and with astro was “inactive” in each case. In addition, the activity, negative = cell killing in [1] (setting [2]) was 2.05%; in assay [1] (setting [3]), -22.3%; in [1] (setting [4]) it was -14.9%; in assay [1] (setting [5]) it was -2.36%.

In the case of `CN1CCC[C@@H]1c1cccnc1`, the Potency result in the assay with Es-2, in the assay with HeLa, in the assay with Hek293T, in the assay with JEG-3, in the assay on OV90 and in the assay on PA-1 was “inactive” each time. The Potency entry in the assay with SKOV3, in the assay with Tov-21-G, in the assay on Tov112D and in the assay on astro was “inactive” each time. Also, the activity, negative = cell killing in assay [1] (setting [2]) was -7.48%; in assay [1] (setting [3]) it was -12.9%; in assay [1] (setting [4]), -29.1%; in assay [1] (setting [5]) it was -0.391%.

With `Cc1ccnc(NS(=O)(=O)c2ccc(N)cc2)n1`, the Potency result in the assay with Es-2, in the assay with HeLa, in the assay on Hek293T, with JEG-3, with OV90 and in the assay on PA-1 was “inactive” each time. Further, the Potency entry in the assay on SKOV3, with Tov-21-G, in the assay with Tov112D and with astro was “inactive” in each case. Besides, the activity, negative = cell killing in assay [1] (setting [6]) was -10.2%; in assay [1] (setting [7]), -5.77%; in [1] (setting [8]), -5.49%; in assay [1] (setting [9]), -16.8%.

As for `CC(=O)OCC(=O)[C@@]1(O)[C@H](C)C[C@H]2[C@@H]3CCC4=CC(=O)C=C[C@]4(C)[C@@]3(F)[C@@H](O)C[C@@]21C`, the Potency result with Es-2, in the assay on HeLa, with Hek293T, in the assay on JEG-3, in the assay on OV90 and in the assay with PA-1 was “inactive” in each case. Besides, the Potency result in the assay on SKOV3, with Tov-21-G, with Tov112D and with astro was “inactive” in each case. Moreover, the activity, negative = cell killing in [1] (setting [6]) was -1.02%; in assay [1] (setting [7]) it was -13.3%; in assay [1] (setting [8]), -10.9%; in assay [1] (setting [2]), 1.42%; in [1] (setting [3]), -14.4%; in assay [1] (setting [5]), -7.18%.

On to `COC(=O)[C@@H]1CC2=CC(=O)CC[C@]2(C)[C@@]23O[C@@H]2C[C@@]2(C)[C@@H](CC[C@@]24CCC(=O)O4)[C@H]13`, for which the Potency result in the assay on Es-2, in the assay with HeLa, with Hek293T, with JEG-3, with OV90 and in the assay with PA-1 was “inactive” each time. The Potency result in the assay with SKOV3, in the assay with Tov-21-G, in the assay with Tov112D and in the assay with astro was “inactive” throughout. Moreover, the activity, negative = cell killing was -3.02% in [1] (setting [2]), -20% in assay [1] (setting [3]), -25% in assay [1] (setting [4]) and -18.4% in assay [1] (setting [5]).

For `OC[C@@H](O)[C@@H](O[C@@H]1O[C@H](CO)[C@H](O)[C@H](O)[C@H]1O)[C@H](O)[C@@H](O)CO`, the Potency entry with Es-2, in the assay with HeLa, in the assay with Hek293T, with JEG-3, in the assay on OV90 and in the assay with PA-1 was “inactive” throughout. Moreover, the Potency result in the assay on SKOV3, in the assay with Tov-21-G, in the assay on Tov112D and with astro was “inactive” each time. Moreover, the activity, negative = cell killing in assay [1] (setting [2]) was -6.48%; in assay [1] (setting [3]) it was -4.42%; in assay [1] (setting [4]) it was -40.2%; in [1] (setting [5]) it was -3.02%.

For the compound `COc1cc(C(=S)N2CCOCC2)cc(OC)c1OC`, the Potency result with Es-2, in the assay with HeLa, with Hek293T, in the assay on JEG-3, in the assay on OV90 and in the assay on PA-1 was “inactive” each time. The Potency result in the assay on SKOV3, in the assay with Tov-21-G, in the assay with Tov112D and with astro was “inactive” each time. For the same compound, the activity, negative = cell killing was -7.77% in assay [1] (setting [2]), -20% in assay [1] (setting [3]), -25.7% in [1] (setting [4]) and -20.5% in [1] (setting [5]).

On to `CN(C(=O)CN(CCO)CC(=O)N(C)C(C)(C)Cc1ccccc1)C(C)(C)Cc1ccccc1`, for which the Potency entry with Es-2, in the assay with HeLa, in the assay with Hek293T, with JEG-3, in the assay on OV90 and in the assay on PA-1 was “inactive” throughout. The Potency result in the assay with SKOV3, in the assay with Tov-21-G, in the assay with Tov112D and in the assay on astro was “inactive” in each case. For the same compound, the activity, negative = cell killing in assay [1] (setting [6]) was 7.73%; in assay [1] (setting [7]) it was -8.65%; in assay [1] (setting [8]) it was -0.577%. Besides, the Potency in assay [1] (tumour line A) was 10 µM (active).

On to `c1ccc(CNCCNCc2ccccc2)cc1`, for which the Potency entry with Es-2, in the assay on HeLa, in the assay on Hek293T, in the assay on JEG-3, in the assay on OV90 and with PA-1 was “inactive” throughout. In addition, the Potency result in the assay on SKOV3, in the assay with Tov-21-G, with Tov112D and in the assay on astro was “inactive” in each case. The results for the activity, negative = cell killing in [1] (setting [2]), in assay [1] (setting [3]) and in assay [1] (setting [5]) were -9.72%, -12.2% and -25.1%, respectively. Further, in assay [1] (tumour line A), the Potency was 22.4 µM (active).

Regarding `CC1(C)O[C@@H]2C[C@H]3[C@@H]4C[C@H](F)C5=CC(=O)CC[C@]5(C)[C@H]4[C@@H](O)C[C@]3(C)[C@]2(C(=O)CO)O1`, the Potency entry in the assay with Es-2, with HeLa, with Hek293T, in the assay with JEG-3, with OV90 and in the assay with PA-1 was “inactive” in each case. The Potency entry in the assay with SKOV3, with Tov-21-G, in the assay with Tov112D and with astro was “inactive” throughout. Also, the activity, negative = cell killing in [1] (setting [6]) is -16.9%; in assay [1] (setting [7]), -8.1%; in assay [1] (setting [8]), -28%; in assay [1] (setting [9]) it was -15.3%.

On to `CCC(=O)c1c(O)cc(O)cc1O`, for which the Potency result with Es-2, in the assay with HeLa, in the assay with Hek293T, in the assay with JEG-3, with OV90 and in the assay with PA-1 was “inactive” throughout. Moreover, the Potency result with SKOV3, in the assay with Tov-21-G, in the assay with Tov112D and in the assay on astro was “inactive” in each case. In addition, the activity, negative = cell killing was -0.713% in [1] (setting [2]), -16.2% in [1] (setting [3]) and -2.44% in assay [1] (setting [5]).
